Test results reported in PubChem BioAssay (NCATS).
Inconclusive results are not listed. Active and inactive are the calls of the source. Calls follow the shape of the dose curve; as a rule, active = well fitted inhibition curve with a large enough effect; inconclusive = small, poorly fitted or top-dose-only effect; inactive = flat fitted curve, though single readings scatter. *1 amine or outer side, *2 acyl side, *3 side chain or, on linkers, in order; H or OH if unused. Where a SMILES comes first, the peptide text is derived from it. Bridges are numbered along the chain shown (N, C = ends). X6 = O=C(CCC[*:2])[*:1]

Key:
HEK293 = experiment: Cytotoxic Profiling of Annotated Libraries Using Quantitative High-Throughput Screening (AID 1296008); conditions: Five cell lines viability, CellTiter-Glo ATP luminescence, 48-72 h; max response: active compounds read low; as to max response: % is scaled to controls: 0 for no effect and ±100 for the full control effect
Summary of the method: (§1)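 Cells exposed to compounds for 48 or 72 hr at 37 degrees Celsius. Viability read as ATP-coupled luminescence with CellTiter-Glo after 10 min at room temperature.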

HaCat = experiment: as above; conditions: Five cell lines viability, CellTiter-Glo ATP luminescence, 48-72 h; max response: active compounds read low
Summary of the method: as §1

KB-3-1 = experiment: as above; conditions: Five cell lines viability, CellTiter-Glo ATP luminescence, 48-72 h; max response: active compounds read low
Summary of the method: as §1

NIH3T3 = experiment: as above; conditions: Five cell lines viability, CellTiter-Glo ATP luminescence, 48-72 h; max response: active compounds read low
Summary of the method: as §1

HEK293T = experiment: qHTS assay to identify novel small-molecules to repurpose for Merkel cell carcinoma treatment (AID 1296009); conditions: MCC and control cell lines, CellTiter-Glo viability, 72 h; series mostly up to 44.8 µM
Summary of the method: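 Dose-response viability screen; 72 hr exposure at 37 degree celsius; CellTiter-Glo added, 10 min room temperature, luminescence read; RLUs scaled between no-cell and DMSO wells.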
Also: nearly all actives have a fitted effect of over 60% in size.

c1ccc(Cc2ncc3c(n2)CCNCC3)cc1
inactive: outcome (HEK293) | max response (HaCat) -4.11% | max response (KB-3-1) 0.381% | outcome (NIH3T3) | Potency (HEK293T)

CC(C)(C)NCc1cc(Nc2ccnc3cc(Cl)ccc23)c2c(c1O)CCCC2
inactive: outcome (HEK293) | max response (HaCat) -6.14% | max response (KB-3-1) 7.98% | outcome (NIH3T3) | outcome (HEK293T) inactive [at 0.588 µM]

COc1c(OC2OC(CO)C(O)C(O)C2O)ccc(O)c1C(=O)OCc1ccccc1O[C@@H]1O[C@H](CO)[C@@H](O)[C@H](O)[C@H]1O (stereo not given in full)
inactive: outcome (HEK293) | max response (HaCat) 3.76% | outcome (KB-3-1) | max response (NIH3T3) -1.73% | Potency (HEK293T)

COC1CC(=O)CCC(C)OC(=O)CC1O (stereo not given)
inactive: outcome (HEK293) | max response (HaCat) 1.84% | outcome (KB-3-1) | max response (NIH3T3) 4.21% | Potency (HEK293T)

COc1c2c(c(C)c3c1C(=O)OC3)O[C@@]1(C)C[C@@H](O)[C@]34O[C@](OC)(CC[C@]3(C)[C@H]1C2)OC4(C)C
inactive: outcome (HEK293) | max response (HaCat) -1.6% | outcome (KB-3-1) | max response (NIH3T3) 2.2% | Potency (HEK293T)

C/C=C(/C)C(=O)O[C@H]1C=C(C)C[C@H](OC(=O)c2ccc(O)cc2)C2[C@](O)(C(C)C)CC[C@@]21C (stereo not given in full)
inactive: outcome (HEK293) | max response (HaCat) -13.2% | outcome (KB-3-1) | max response (NIH3T3) -3.12% | Potency (HEK293T)

COC(=O)[C@H](OC(C)=O)[C@H]1C(C)(C)C(=O)[C@H]2CC3=C4CC(=O)O[C@@H](c5ccoc5)[C@]4(C)CCC3[C@@]1(C)C2=O (stereo not given in full)
inactive: outcome (HEK293) | max response (HaCat) -1.64% | outcome (KB-3-1) | outcome (NIH3T3) | Potency (HEK293T)

O=c1ccn([C@@H]2O[C@H](CO)[C@@H](O)[C@H]2O)c(=O)[nH]1
inactive: outcome (HEK293) | max response (HaCat) 3.94% | max response (KB-3-1) 0.253% | outcome (NIH3T3) | Potency (HEK293T)

C=C(C)C1CC2(CO)C(=CC1=O)CCC(O)C2C (stereo not given)
inactive: outcome (HEK293) | max response (HaCat) -2.77% | max response (KB-3-1) 4.67% | outcome (NIH3T3) | Potency (HEK293T)

CC1(C)CC2C3=CCC4C5(C)CCC(OC6OC(CO)C(O)C(OC7OC(CO)C(O)C(OC8OC(CO)C(O)C(OC9OC(COC%10OC(CO)C(O)C(O)C%10O)C(O)C(O)C9O)C8O)C7O)C6O)C(C)(C)C5CCC4(C)C3(C)CCC2(C(=O)O)CC1O (stereo not given)
inactive: outcome (HEK293) | max response (HaCat) -4.22% | max response (KB-3-1) -7.8% | max response (NIH3T3) 2.99% | outcome (HEK293T) inactive [at 9.27 µM]

CC(=O)O[C@@H]1[C@@H](OC(=O)/C=C/c2ccccc2)[C@H](C)O[C@@H](O[C@H]2[C@@H]3C=CO[C@@H](O[C@@H]4O[C@H](CO)[C@@H](O)[C@H](O)[C@H]4O)[C@@H]3[C@@]3(CO)O[C@@H]23)[C@@H]1OC(C)=O
inactive: outcome (HEK293) | max response (HaCat) -6.34% | max response (KB-3-1) 5.32% | outcome (NIH3T3) | Potency (HEK293T)

CC1(C)O[C@@]2(C)CC[C@@H]1C[C@@H]2OC1OC(CO)C(O)C(O)C1O (stereo not given in full)
inactive: outcome (HEK293) | max response (HaCat) -5.55% | outcome (KB-3-1) | max response (NIH3T3) -8.31% | Potency (HEK293T)

CN1C(=O)c2ccccc2NC(=O)[C@]12O[C@@H]2c1cccc(O)c1
inactive: outcome (HEK293) | max response (HaCat) -7.54% | max response (KB-3-1) 4.06% | max response (NIH3T3) -15.7% | Potency (HEK293T)

CC[C@H](C)[C@@H]1NC(=O)[C@H](Cc2ccc(OC)cc2)NC(=O)CCCSC[C@@H](C(=O)N2CCC[C@H]2C(=O)N[C@@H](CC(C)C)C(=O)NCC(N)=O)NC(=O)[C@H](CC(N)=O)NC(=O)[C@H](CCC(N)=O)NC1=O (Y(Me)IQNCPLG-NH2; linker N-5 via X6)
inactive: outcome (HEK293) | max response (HaCat) -67.2% | outcome (KB-3-1) | outcome (NIH3T3) | Potency (HEK293T)

C=CC1C(O[C@@H]2O[C@H](CO)[C@@H](O)[C@H](O)[C@H]2O)OC=C(C(=O)OC)C1Cc1nccc2c1[nH]c1ccccc12 (stereo not given in full)
inactive: outcome (HEK293) | max response (HaCat) 1.01% | max response (KB-3-1) 5.15% | outcome (NIH3T3) | Potency (HEK293T)

CC1CCC2C(C)(C)C(O)CCC2(C)C12Cc1c(O)cc3c(c1O2)CN(C(CCC(N)=O)C(=O)O)C3=O (stereo not given)
inactive: outcome (HEK293) | max response (HaCat) 2.99% | max response (KB-3-1) 5.86% | max response (NIH3T3) -0.736% | Potency (HEK293T)

CC1=C2CC3OC3(C)CCC3OC3(C)CC2OC1=O (stereo not given)
inactive: outcome (HEK293) | max response (HaCat) -1.36% | outcome (KB-3-1) | max response (NIH3T3) -7.4% | Potency (HEK293T)

C[C@@H]1O[C@@H](O[C@@H]2[C@@H](O)[C@@H](O)[C@H](O[C@@H]3[C@@H](O)[C@@H](O[C@]4(CO)O[C@H](CO)[C@@H](O)[C@@H]4OC(=O)/C=C/c4ccc(O)cc4)O[C@H](CO)[C@H]3OC(=O)/C=C/c3ccc(O)cc3)O[C@H]2C)[C@H](O)[C@H](O)[C@H]1O
inactive: outcome (HEK293) | max response (HaCat) 1.83% | outcome (KB-3-1) | outcome (NIH3T3) | outcome (HEK293T) inactive [at 9.27 µM]

COc1c(C)c(OCC=C(C)C)cc2c1C(=O)NC2=O
inactive: outcome (HEK293) | max response (HaCat) -14.7% | outcome (KB-3-1) | max response (NIH3T3) -1.16% | Potency (HEK293T)

CCOc1c2c(c(OCC)c3ccccc13)C(=O)N(c1ccc(CC(=O)NS(=O)(=O)c3ccccc3)cc1)C2
inactive: outcome (HEK293) | max response (HaCat) -7.44% | max response (KB-3-1) 1.17% | max response (NIH3T3) 3.33% | Potency (HEK293T)

CN1C(=O)c2ccccc2-n2c(nc3ccccc3c2=O)[C@@]12O[C@H]2c1ccccc1
inactive: outcome (HEK293) | max response (HaCat) -0.431% | outcome (KB-3-1) | outcome (NIH3T3) | Potency (HEK293T)

C[C@H]1CC[C@@]2(OC1)O[C@H]1CC3C4CC=C5C[C@H](O)C[C@@H](O[C@@H]6O[C@@H](C)[C@H](O)[C@@H](O)[C@H]6O[C@@H]6O[C@@H](C)[C@H](O)[C@@H](O)[C@H]6O)[C@]5(C)C4CC[C@]3(C)[C@H]1[C@@H]2C (stereo not given in full)
inactive: outcome (HEK293) | max response (HaCat) -9.03% | outcome (KB-3-1) | max response (NIH3T3) 0.342% | Potency (HEK293T)

CC1CCC(=O)CC(O)C(O)CC(=O)O1 (stereo not given)
inactive: outcome (HEK293) | max response (HaCat) 4.62% | max response (KB-3-1) 5.19% | outcome (NIH3T3) | Potency (HEK293T)
